# Experimental data: PubChem BioAssay (NCI)
# Where “and” joins values, the source holds several entries; their conditions need not be identical. Identical values can stand only once. The panel holds about 83,000 compounds, 20% with a hit somewhere; the sample as a whole holds those more often.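 The endpoint reported here, percent growth, reads 100 for growth as untreated, 0 for no net growth and -100 for all cells dead.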 Calls of active or inactive are those of the source. The calls were made as follows: active = growth percent below 10; inactive = the rest.
# Legend:
# Assay in all cases: NCI-60 one-dose screen, 48 h (100 = growth as untreated, 0 = no growth, -100 = all killed)
# Settings in all cases: 10 µM
# HOP-92 NSCLC = test system: HOP-92 NSCLC
# K-562 leukemia = test system: K-562 leukemia
# MALME-3M melanoma = test system: MALME-3M melanoma
# RXF 393 renal = test system: RXF 393 renal
# SK-MEL-2 melanoma = test system: SK-MEL-2 melanoma
# SN12C renal = test system: SN12C renal
# TK-10 renal = test system: TK-10 renal
# CAKI-1 renal = test system: CAKI-1 renal
# A498 renal = test system: A498 renal
# RPMI-8226 leukemia = test system: RPMI-8226 leukemia
# OVCAR-3 ovarian = test system: OVCAR-3 ovarian
# BT-549 breast = test system: BT-549 breast
# MDA-MB-435 melanoma = test system: MDA-MB-435 melanoma
# HCC-2998 colon = test system: HCC-2998 colon
# UACC-257 melanoma = test system: UACC-257 melanoma
SMILES,growth (HOP-92 NSCLC),growth (K-562 leukemia),growth (MALME-3M melanoma),growth (RXF 393 renal),growth (SK-MEL-2 melanoma),growth (SN12C renal),growth (TK-10 renal),growth (CAKI-1 renal),growth (A498 renal),growth (RPMI-8226 leukemia),growth (OVCAR-3 ovarian),growth (BT-549 breast),growth (MDA-MB-435 melanoma),growth (HCC-2998 colon),growth (UACC-257 melanoma)
COc1cccc2c1cc([N+](=O)[O-])c1c(C(=O)O)cc3c(c12)OCO3,95.3% (inactive),97.6% (inactive),95.9% (inactive),104% (inactive),108% (inactive),113% (inactive),100% (inactive),87.1% (inactive),114% (inactive),97.7% (inactive),126% (inactive),120% (inactive),107% (inactive),91.3% (inactive),–
CC1=C2C(=O)[C@](C)(CO)C=C2C(=O)[C@](C)(O)C12CC2,-6.97% (active),16.5% (inactive),-24.5% (active),-82.9% (active),-35.6% (active),40.2% (inactive),-6.25% (active),45.8% (inactive),-35.9% (active),–,4.36% (active),8.15% (active),–,-2.5% (active),25.3% (inactive)
CCC(C)[C@H]1C(=O)O[C@H](C(C)C)C(=O)N(C)[C@@H](C(C)C)C(=O)O[C@H](C(C)C)C(=O)N(C)[C@@H](C(C)C)C(=O)O[C@H](C(C)C)C(=O)N1C (some centres undefined),-19% (active),6.74% (active),14.7% (inactive),22% (inactive),-2.6% (active),7.58% (active),8.22% (active),–,-8.55% (active),-25.6% (active),19.9% (inactive),14.2% (inactive),20% (inactive),32.3% (inactive),–
CC1=C(CCC=NNC(N)=O)C2=C(C)C3(CC3)[C@@](C)(O)C(=O)C2=C1,–,54.7% (inactive),-71.1% (active),-93.6% (active),–,1.73% (active),-9.84% (active),0.975% (active),–,59.8% (inactive),–,-93.5% (active),-27.9% (active),-73.2% (active),-62.1% (active)
C/C=C/CC(C)C(O)[C@H](NC(=O)[C@@H]1CCCN1C(=O)C(C)(C)NC(=O)CCCCCCCCC)C(=O)NC(C)(C)C(=O)N[C@@H](CCC(N)=O)C(=O)N[C@H](CCC(N)=O)C(=O)NC(C)(C)C(=O)NC(C)(C)C(=O)N[C@@H](CCC(N)=O)C(=O)N[C@H](CC(C)C)C(=O)N[C@H](CO)CC(C)C (some centres undefined),-16.5% (active) and -24.9% (active),-50.1% (active) and 18% (inactive),-41.5% (active) and -92.4% (active),-54.3% (active) and -73.3% (active),-48.1% (active) and -31.4% (active),2.83% (active) and -20.9% (active),25.8% (inactive) and -4.38% (active),17.6% (inactive) and 1.1% (active),-48.1% (active) and -26.1% (active),-13.2% (active) and -31.7% (active),-18.7% (active),-77.4% (active) and -78.3% (active),-52.8% (active) and -87.1% (active),-36.1% (active) and -5.11% (active),-71.9% (active) and -73.2% (active)
C=C1[C@@H](C)C2[C@H](Cc3ccccc3)NC(=O)[C@]23[C@H](OC(C)=O)/C=C/[C@@](C)(O)C(=O)[C@@H](C)C/C=C/[C@H]3[C@@H]1O (some centres undefined),-37.8% (active),76.1% (inactive),81.2% (inactive),-1.19% (active),81.5% (inactive),79% (inactive),26.4% (inactive),–,-18.8% (active),19.8% (inactive),81.2% (inactive),12.4% (inactive),64.1% (inactive),78.5% (inactive),–
C[C@@H]1C[C@H]2C(=O)O[C@@H](C)C(NC(=O)[C@H](Cc3cc(F)cc(F)c3)NC(=O)Nc3ccc(OS(=O)(=O)F)cc3)C(=O)N3CCC[C@H]3C(=O)N3CCO[C@H](C)[C@H]3C(=O)N[C@@H](CO)C(=O)N2C1 (some centres undefined),9.16% (active),20.7% (inactive),39% (inactive),-5.55% (active),–,21.1% (inactive),71.7% (inactive),39.4% (inactive),–,19.7% (inactive),–,22.4% (inactive),20.8% (inactive),23.9% (inactive),16.2% (inactive)
CC(C)=CCc1c2c(c(O)c3c1O[C@]14C(=C[C@@H]5C[C@H]1C(C)(C)O[C@@]4(C/C=C(/C)C(=O)O)C5=O)C3=O)C=CC(C)(C)O2,-53.6% (active),2.2% (active),-70.4% (active),-85.5% (active),-75.2% (active),-26.9% (active),–,–,-94.3% (active),-8.35% (active),-93.9% (active),-11.2% (active),-80.1% (active),-88.1% (active),-77.2% (active)
